Data taken from PubChem BioAssay (NCATS).
Values joined by “and” are separate entries in the source; they are usually repeats but may differ in a detail not shown here. Identical values can stand only once. Records with an inconclusive call do not appear. Entries that show only a call come without a potency. Active and inactive are the calls of the source. The call rests on the fitted dose curve; in most records, active means well fitted curve in the direction sought with a large enough effect; inconclusive means small, poorly fitted or top-dose-only effect, or another doubt; inactive means no such curve, though single readings can be large; an effect the other way counts as inactive or inconclusive.

Experiment: qHTS assay to identify small molecule inhibitors of chordoma cells - UCH-2 (AID 1259356)
Details: UCH-2 chordoma viability, CellTiter-Glo ATP luminescence, 48 h; series mostly up to 46.1 µM

Compound | Potency
CCCCCCCCC(=O)NCc1ccc(O)c(OC)c1 | inactive
NC(=O)CN1CCCC1=O | inactive
c1ccc2nc(N3CCNCC3)ccc2c1 | inactive

Experiment: P-glycoprotein substrates identified in KB-3-1 adenocarcinoma cell line, qHTS therapeutic library screen (AID 1346986); further: nearly all actives have a fitted effect of over 60% in size
Details: KB-3-1 parental cells viability, CellTiter-Glo, 72 h; at 44.5 µM (top of the series)
Procedure, shortened: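 KB-3-1 parental cells and P-gp-overexpressing KB-8-5-11 (colchicine omitted during assay) plated at 500 cells/well, dosed in dose-response, incubated 72 h at 37 degree C. CellTiter-Glo luminescence read; KB-8-5-11 also tested with tariquidar.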

Compound | outcome
COc1ccc2c(C(=O)c3ccc(Cl)cc3)c(C)n(CC(=O)O)c2c1 | inactive
CC[C@H]1C[C@H]2[C@@H]3CCC4=CC(=O)CC[C@@H]4[C@H]3CC[C@]2(C)[C@H]1O | inactive
O=C(N[C@H]1N=C(c2ccccc2F)c2cccc3c2N(CC3)C1=O)c1cc2ccccc2[nH]1 | inactive

Experiment: P-glycoprotein substrates identified in KB-8-5-11 adenocarcinoma cell line, qHTS therapeutic library screen (AID 1346987); further: nearly all actives have a fitted effect of over 65% in size; further: potency means the concentration at half of the fitted maximal effect
Details: KB-8-5-11 (P-gp overexpressing) viability, CellTiter-Glo, 72 h; series mostly up to 44.5 µM
Procedure, shortened: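 KB-8-5-11: colchicine-selected sub-line of KB-3-1 over-expressing P-gp; assay medium lacked colchicine. 72 h drug exposure at 37 degree C, CellTiter-Glo.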

Compound | Potency
CCCCCCCCC(=O)NCc1ccc(O)c(OC)c1 | inactive
NC1(c2ccccc2)CCCCC1 | inactive
COc1cc(CC(C)N)cc2c1OCO2 (stereo not given) | inactive
CC[C@H]1C[C@@H]2C[C@H]3c4[nH]c5ccc(OC)cc5c4CCN(C2)[C@@H]13 | inactive
C[C@@H]1C[C@@H]([C@H](O)CC2CC(=O)NC(=O)C2)C(=O)[C@@H](C)C1 | 2.31 µM (active) and 590 nM (active)
COP(=S)(OC)Oc1ccc(S(N)(=O)=O)cc1 | inactive
CCOC(=O)c1ncn2c1CN(C)C(=O)c1c(I)cccc1-2 | inactive
COc1ccc2c3c1O[C@H]1[C@@H](O)C=C[C@H]4[C@@H](C2)N(C)CC[C@@]341 | inactive
Cc1nnc2n1-c1sc(CCc3ccc(CC(C)C)cc3)cc1C(c1ccccc1Cl)=NC2C (stereo not given) | 14.6 µM (active)
COc1ccc2c(C(=O)c3ccc(Cl)cc3)c(C)n(CC(=O)O)c2c1 | inactive
CN(C)CCc1c[nH]c2ccccc12 | inactive
Cc1nc2ccccc2c(=O)n1-c1ccccc1Cl | inactive
COc1cc(C[C@@H](C)N)c(OC)cc1Br | inactive
CCCCC1C(=O)NC(=O)N(C2CCCCC2)C1=O (stereo not given) | inactive
CC1N=C(N)OC1c1ccccc1 (stereo not given) | inactive
O=C(CCl)c1ccc(Cl)cc1Cl | 2.91 µM (active) and 11.2 µM (active)
CC(Cc1ccc2c(c1)OCO2)NO (stereo not given) | inactive
O=C(O)CCCCCCNC1c2ccccc2CCc2ccccc21 | inactive
CCC(=O)OC1(c2ccccc2)CCN(C)CC1 | inactive
C[C@H]1CNCCc2ccc(Cl)cc21 | inactive

Compound | Potency
O=C(N[C@H]1N=C(c2ccccc2F)c2cccc3c2N(CC3)C1=O)c1cc2ccccc2[nH]1 | inactive
NC(=O)CN1CCCC1=O | inactive
CNC(C)Cc1ccc2c(c1)OCO2 (stereo not given) | inactive
CN(C)CCc1c[nH]c2ccc(O)cc12 | inactive
Cc1nnc2n1-c1sc(CCC(=O)N3CCOCC3)cc1C(c1ccccc1Cl)=NC2 | inactive
CCOP(=S)(OCC)O/N=C(\C#N)c1ccccc1 | inactive
Oc1ccc([C@H]2CNCc3c2ccc(O)c3O)cc1O | inactive
COc1cc(CC(C)N)c(OC)cc1Br (stereo not given) | inactive
O=C(O)Cc1ccccc1 | inactive
CCC(OC(C)=O)C(CC(C)NC)(c1ccccc1)c1ccccc1 (stereo not given) | 20 µM (active)
CNC(C)Cc1ccccc1OC (stereo not given) | inactive
CN(C)CCc1c[nH]c2cccc(O)c12 | inactive
COc1ccc2[nH]cc(CCN(C(C)C)C(C)C)c2c1 | inactive
COc1ccc(OC)c(CC(C)N)c1 (stereo not given) | inactive
c1ccc2nc(N3CCNCC3)ccc2c1 | inactive
CCC1(c2cnc[nH]2)Cc2ccccc2C1 | inactive
C[C@]12CC[C@H]3[C@@H](CCC4=CC(=O)CC[C@@H]43)[C@@H]1CC[C@@H]2O | 2.91 µM (active) and 5.8 µM (active)
Cc1cccc(Cc2cnc[nH]2)c1C | inactive
CCOC(=O)NC(C)(C)Cc1ccc(Cl)cc1 | inactive
